# Measured values from the supplement of paper PMC3334620.
# In all, about 33,000 sequences were measured (“E-score (-0.5 to 0.5)”: median about -0.015, highest 2% from about 0.3 on). The list comes from a sample in which the highest values are over-represented; it also holds similar and randomly drawn sequences.
# Target: T1, Abf1 (UniProt P14164)
# T1 sequence: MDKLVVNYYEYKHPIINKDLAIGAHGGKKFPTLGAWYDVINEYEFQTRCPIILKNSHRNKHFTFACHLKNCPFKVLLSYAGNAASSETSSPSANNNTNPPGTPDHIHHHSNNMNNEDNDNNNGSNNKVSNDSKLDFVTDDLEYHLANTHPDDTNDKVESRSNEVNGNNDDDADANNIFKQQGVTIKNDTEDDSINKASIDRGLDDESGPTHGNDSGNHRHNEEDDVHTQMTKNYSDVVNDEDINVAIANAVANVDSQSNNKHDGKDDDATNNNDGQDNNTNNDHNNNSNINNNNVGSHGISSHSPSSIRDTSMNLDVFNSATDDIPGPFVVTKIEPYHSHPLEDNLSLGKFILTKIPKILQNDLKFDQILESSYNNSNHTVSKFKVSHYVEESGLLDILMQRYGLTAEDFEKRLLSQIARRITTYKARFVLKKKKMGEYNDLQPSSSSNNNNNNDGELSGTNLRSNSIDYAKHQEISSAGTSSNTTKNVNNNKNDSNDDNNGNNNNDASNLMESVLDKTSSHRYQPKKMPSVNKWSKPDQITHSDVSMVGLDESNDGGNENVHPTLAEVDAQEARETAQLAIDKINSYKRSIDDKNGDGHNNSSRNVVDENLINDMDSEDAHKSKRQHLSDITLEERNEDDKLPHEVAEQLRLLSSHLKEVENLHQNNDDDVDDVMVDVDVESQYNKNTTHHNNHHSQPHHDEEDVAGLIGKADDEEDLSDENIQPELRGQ
# Experiment: PBM E-score (8-mer binding enrichment) (E-score (-0.5 to 0.5)); higher = stronger / more preferred TF binding
# Conditions: protein concentration: 200 nM; construct: GST-full length
# Outline: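 Yeast transcription factors, full-length or as DNA-binding domains, were expressed with a GST tag using PURExpress in vitro transcription/translation. At about 100-200 nM they were applied to universal all-10-mer Agilent arrays, double-stranded by primer extension on fresh or once-stripped slides. Fluorescent anti-GST detected bound protein, and masliner normalised the scans. E-scores for ungapped eight-base words, pooled with reverse complements, came from the Universal PBM Analysis Suite.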
row,Sequence,PBM E-score
1,TGATCCCA,-0.0944
2,TACACCCA,-0.015
3,GAGATCAC,0.347
4,ACATACGC,-0.0157
5,ATCGTACA,0.34
6,CATCACCA,0.176
7,GAGCGATA,0.223
8,CAGTAGGA,-0.109
9,CAATGCCG,-0.0313
10,ATGACAGG,-0.0297
11,TCGTGGAA,0.336
12,CATCCGGG,-0.161
13,GCTCACCA,-0.17
14,AATGACAT,0.39
15,AGTTCGTG,0.326
16,TATCACGA,0.366
17,GCCACTAA,-0.149
18,CGCAGATA,0.0501
19,AATCACTG,0.204
20,CTTAGTGA,0.305
21,CCGAACAA,-0.0373
22,TACAGCCA,-0.224
23,CGAGTGAA,-0.14
24,GCATCGCC,-0.0959
25,CGCTGTCC,0.108

row,Sequence,PBM E-score
1,AACAGTAT,0.0291
2,ACCTAATC,0.111
3,CGTGATGC,0.0552
4,AGCCGTAA,0.193
5,CTTGGGGC,-0.247
6,CTCGAGGC,-0.193
7,GCTTATCA,0.0367
8,CACGGGTC,-0.0483
9,CGTGATAC,0.23
10,AGGTCCAC,-0.0594
11,ACACCAAT,0.0514
12,GATGGTGA,0.0135
13,GCTAAAGC,-0.16
14,ATGATCAC,0.335
15,AGACGACA,0.264
16,ACCTAACC,0.0492
17,CGAGGTTA,-0.00406
18,GTCCTCAC,0.0512
19,GGTCGCAA,-0.0813
20,ATACGTGG,0.155
21,CTATCATA,0.143
22,CACGGCGA,0.305
23,CGTACGAC,0.417
24,TCAATAGA,-0.172
25,CGATGATC,0.287

row,Sequence,PBM E-score
1,AGCACTTG,-0.314
2,ATCATCAC,0.393
3,AACACTCG,-0.00319
4,CAGTGACA,0.3
5,ACAGATTG,-0.0933
6,ACCGTCAA,0.143
7,CGTCATAC,0.316
8,CTCATTAA,0.148
9,AATAGTGC,0.0751
10,CTGACAGA,0.0348
11,GCGACAGA,-0.0736
12,CAGAGGAA,-0.148
13,CGACGCGA,-0.0138
14,ATCGTTTA,0.321
15,AGCGTCAA,-0.00287
16,AACGATAC,0.32
17,ACATGACA,0.256
18,CGTTATCA,0.205
19,CGTACAAA,0.408
20,GCGATTTA,0.114
21,GCGACTAC,-0.134
22,GTGTACTA,0.165
23,AGGTTGAA,0.0563
24,CTCGTCAG,0.182
25,AAAGCTAG,-0.236

row,Sequence,PBM E-score
1,CCGGGCCG,-0.129
2,AAATCTAG,0.045
3,TGTACAAA,0.0674
4,GGTCTTTA,0.0661
5,ACCCACGA,0.287
6,CAACCGAG,-0.0944
7,ACGGTATC,0.182
8,GCTGAGGA,-0.131
9,ACTGATAA,0.126
10,AGGCGGAT,-0.0114
11,ATTTTACG,0.322
12,AAGATGAA,-0.083
13,GATATCAA,0.207
14,AGTATTTA,0.152
15,GTACGGTA,0.197
16,CCGCCGTC,0.334
17,ATGACGAA,0.319
18,CTTCACGA,0.2
19,TCGGACGA,0.325
20,ACGATAAG,0.243
21,ATCGTATC,0.242
22,GAGTATCC,0.0845
23,CAGTCGAC,0.137
24,TGCGAAAA,0.175
25,ACCGTACT,0.286

row,Sequence,PBM E-score
1,GATGGGAC,-0.154
2,GCCAGCAC,-0.0263
3,GGATATAC,-0.053
4,ATCACCAC,0.356
5,ATCGTTGA,0.208
6,GGCGACAA,0.0843
7,ATTTTTTA,0.193
8,GCGCACGA,0.0514
9,ACTTCAGC,-0.124
10,AGTACTGA,-0.0709
11,ACTCCCAT,-0.029
12,AGTTATCA,0.302
13,TACAGGCA,0.119
14,ATTGACAC,-0.12
15,CCGAACGG,-0.0461
16,CGTATGAA,0.426
17,ATATTAAA,0.33
18,GCACTATA,0.017
19,CTATAATA,-0.0104
20,CGTTACCC,-0.152
21,ATAATGAT,0.344
22,GCAATTCA,-0.0514
23,AATGTTGC,0.00562
24,GTATGTCA,0.394
25,GGCTCGAC,-0.0785

row,Sequence,PBM E-score
1,CCTACGAA,0.253
2,GAGTACGA,0.0499
3,CGTACACC,-0.0081
4,ACTTTGTC,0.217
5,ATGTACGC,0.027
6,GTTGGTCA,0.221
7,GACCGTGC,0.108
8,GAAATCAC,0.322
9,CGAGTCAA,-0.0144
10,CTCACTGC,-0.0817
11,GAGATACA,0.146
12,TCATATCA,0.315
13,GGCCCTTA,-0.233
14,ATCGGTCC,-0.295
15,ACGTACGA,0.335
16,ATATCATA,0.33
17,GGGCTACC,-0.186
18,TCGCACAA,0.167
19,GCTAGTAC,0.0984
20,TAATGACA,0.376
21,GCGTACGA,0.317
22,AGCACCAC,-0.214
23,CGGAGACG,0.0614
24,ATGATGAC,0.306
25,TATGATGA,0.313

row,Sequence,PBM E-score
1,CAGTGAGA,0.0837
2,CCACGACA,0.0558
3,CGTATCAC,0.281
4,CAGTACCC,-0.0706
5,GATAGGAC,-0.123
6,AAGACCGG,-0.0657
7,ACACCCGT,-0.04
8,ACGACAAT,0.329
9,CAGTCGAG,-0.177
10,AGTGGATC,-0.0658
11,ATGATTTA,0.296
12,AACGAAAC,0.101
13,ATCTGCAG,-0.106
14,AAAACGCA,0.00195
15,GGGCCGTA,0.244
16,CTCGTCAA,0.0916
17,AGCGTGAC,0.186
18,CTACAAAA,0.139
19,CAGAATTC,0.0421
20,ACGAAAGG,0.276
21,ACCATTTA,0.0343
22,CATACGCC,-0.00293
